In publication PMC5540273 (PLoS ONE, 2017):

Key:
Conditions in all cases: concentration: 1 μM, replicates: in singlicate; n = 1
EPHB4 = system: EPHB4
EPHB6 = system: EPHB6
ERBB2 = system: ERBB2
ERBB3 = system: ERBB3
ERBB4 = system: ERBB4
ERK1 = system: T1, ERK1
T1 construct: gene MAPK3

ERK2 = system: T2, ERK2
T2 construct: gene MAPK1

ERK3 = system: T3, ERK3
T3 construct: gene MAPK6

ERK4 = system: T4, ERK4
T4 construct: gene MAPK4

ERK5 = system: T5, ERK5
T5 construct: gene MAPK7

ERK8 = system: T6, ERK8
T6 construct: gene MAPK15

ERN1 = system: ERN1
FAK = system: T7, FAK
T7 construct: gene PTK2

FER = system: FER
FES = system: FES
FGFR1 = system: FGFR1
FGFR2 = system: FGFR2
FGFR3 = system: FGFR3
FGFR4 = system: FGFR4
FGR = system: FGR
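Also: KINOMEscan kinase panel screen.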

| SMILES | %Inh (EPHB4) [%] | %Inh (EPHB6) [%] | %Inh (ERBB2) [%] | %Inh (ERBB3) [%] | %Inh (ERBB4) [%] | %Inh (ERK1) [%] | %Inh (ERK2) [%] | %Inh (ERK3) [%] | %Inh (ERK4) [%] | %Inh (ERK5) [%] | %Inh (ERK8) [%] | %Inh (ERN1) [%] | %Inh (FAK) [%] | %Inh (FER) [%] | %Inh (FES) [%] | %Inh (FGFR1) [%] | %Inh (FGFR2) [%] | %Inh (FGFR3) [%] | %Inh (FGFR4) [%] | %Inh (FGR) [%] |
| --- | --- | --- | --- | --- | --- | --- | --- | --- | --- | --- | --- | --- | --- | --- | --- | --- | --- | --- | --- | --- |
| Cc1ccc(NC(=O)c2ccc(Cl)cc2)cc1-c1ccc(C(=O)Nc2ccncc2)cc1 [GSK1398467] | 30 | 0 | 30 | 0 | 12 | 0 | 0 | 0 | 19 | 0 | 0 | 0 | 0 | 24 | 0 | 0 | 0 | 7 | 18 | 40 |
| Cc1ccccc1-c1cc(-c2c[nH]nc2-c2ccccn2)ccn1 [GW680061] | 10 | 4 | 22 | 0 | 25 | 1 | 0 | 0 | 25 | 0 | 0 | 0 | 0 | 2 | 0 | 0 | 0 | 0 | 0 | 15 |
| Fc1ccc(-c2nc3n(c2-c2ccncc2)CCS3)cc1 [GI98581] | 2 | 7 | 0 | 3 | 8 | 10 | 25 | 5 | 0 | 0 | 0 | 28 | 0 | 13 | 0 | 0 | 0 | 20 | 0 | 21 |
| COc1ccc(Nc2nccc(N3CCC(NC(=O)c4cc5ccccc5s4)C3)n2)cc1 (centres unmarked) [GSK1379738] | 0 | 17 | 1 | 8 | 0 | 0 | 0 | 0 | 15 | 0 | 0 | 0 | 0 | 0 | 0 | 0 | 0 | 2 | 4 | 15 |
| Nc1ncnc2occ(-c3ccc4c(c3)CCN4C(=O)Cc3cc(F)ccc3F)c12 [GSK2645446] | 6 | 87 | 30 | 11 | 0 | 0 | 0 | 21 | 0 | 0 | 0 | 0 | 0 | 8 | 0 | 0 | 0 | 17 | 1 | 16 |
| CS(=O)(=O)CCNCc1nc(-c2ccc3ncnc(Nc4ccc(OCc5ccccc5)c(Cl)c4)c3c2)cs1.Cl [GW582764] | 8 | 0 | 100 | 58 | 97.8 | 0 | 0 | 0 | 0 | 0 | 0 | 0 | 0 | 0 | 0 | 0 | 0 | 0 | 0 | 18 |
| CC(=O)c1c(C)c2cnc(Nc3ccn(C)n3)nc2n(C2CCCC2)c1=O | 0 | 6 | 0 | 0 | 0 | 0 | 0 | 15 | 17 | 9 | 17 | 0 | 0 | 9 | 0 | 0 | 0 | 0 | 11 | 0 |
| Cn1cnc2c(N)ncnc21 [SKF-97623] | 52 | 0 | 35 | 0 | 39 | 77 | 0 | 0 | 0 | 0 | 12 | 0 | 0 | 0 | 0 | 0 | 0 | 0 | 0 | 51 |
| CCn1c(-c2c(N)noc2C)nc2cnccc21 [SB-737856] | 54 | 0 | 31 | 0 | 0 | 0 | 9 | 100 | 16 | 0 | 41 | 15 | 0 | 3 | 42 | 0 | 28 | 37 | 11 | 61 |
| Cn1cncc1-c1cc2c(Nc3ccc(OCc4ccccc4)cc3)ncnc2cn1 [GW281179] | 17 | 21 | 99.6 | 75 | 70 | 0 | 0 | 0 | 0 | 0 | 0 | 0 | 0 | 14 | 0 | 9 | 19 | 2 | 12 | 18 |
| CC(C)c1ccc(O)cc1Nc1ccnc2ccc(C(F)(F)F)cc12 [GW482059] | 0 | 0 | 10 | 0 | 0 | 0 | 0 | 0 | 0 | 0 | 17 | 8 | 0 | 14 | 0 | 10 | 2 | 5 | 57 | 9 |
| O=c1cc(N2CCOCC2)nc2n(Cc3ccccc3F)ccn12 [GSK2297428] | 3 | 11 | 0 | 0 | 0 | 0 | 0 | 0 | 19 | 0 | 0 | 7 | 0 | 36 | 0 | 0 | 12 | 10 | 0 | 4 |
| O=C1NC(=O)C(c2ccc(Cl)cc2)=C1Nc1cccc(Cl)c1 [SB-317651] | 0 | 8 | 14 | 0 | 0 | 0 | 8 | 0 | 0 | 0 | 10 | 3 | 0 | 0 | 0 | 0 | 0 | 4 | 0 | 0 |
| COC(=O)c1cccc(NC(=O)NC2CCN(c3ccnc(Nc4ccc(F)cc4)n3)C2)c1 (centres unmarked) [GSK1379725] | 0 | 0 | 16 | 0 | 0 | 0 | 0 | 0 | 0 | 0 | 0 | 0 | 0 | 0 | 0 | 0 | 4 | 4 | 9 | 12 |
| FC(F)(F)c1ccccc1-c1cc(-c2c[nH]nc2-c2ccccn2)ccn1 [GW679396] | 0 | 100 | 8 | 0 | 0 | 0 | 0 | 11 | 21 | 0 | 0 | 10 | 0 | 15 | 0 | 4 | 0 | 0 | 0 | 12 |
| Cl.Cl.Cl.N#Cc1ccc(CCNc2nccc(-c3cccc(CN4CCNCC4)c3)n2)cc1 [GSK2137462] | 16 | 1 | 0 | 0 | 0 | 0 | 0 | 31 | 4 | 0 | 28 | 25 | 56 | 4 | 6 | 0 | 10 | 17 | 22 | 23 |
| CC[C@@H]1CO[C@H](C(=O)Nc2ccccc2)CN1c1cc(-c2ccc3c(N)n[nH]c3c2)nc(NC)n1 [GSK2376236] | 16 | 3 | 8 | 0 | 18 | 0 | 0 | 8 | 42 | 7 | 0 | 19 | 0 | 27 | 9 | 0 | 0 | 41 | 19 | 31 |
| CCn1c(-c2ccccc2)nc2cnccc21 [SB-733416] | 16 | 0 | 0 | 0 | 0 | 0 | 18 | 0 | 0 | 37 | 23 | 0 | 2 | 18 | 0 | 18 | 0 | 0 | 23 | 22 |
| COc1cccc(NC(=O)Nc2ccc(C)c(-c3ccc(C(=O)Nc4ccncc4)cc3)c2)c1 [GSK1398474] | 8 | 26 | 0 | 0 | 25 | 7 | 0 | 7 | 1 | 0 | 1 | 1 | 13 | 42 | 12 | 9 | 0 | 28 | 3 | 32 |
